The values below come from PubChem BioAssay (Tox21).

Values without a mark were called inactive. Active and inactive are the calls of the source. Calls follow the shape of the dose curve; as a rule, active = well fitted curve in the direction sought with a large enough effect in the repeat runs; inconclusive = weak or mixed curves; inactive = flat fitted curve, though single readings scatter.
% is scaled to controls: 0 for no effect and ±100 for the full control effect.

The nature of the assay: qHTS assay to test for compound auto fluorescence at 590 nm (red) in HEK293 cell free culture (AID 720683). Conditions: cell-free medium autofluorescence, Ex540/Em590 red; series mostly up to 91.3 µM. From the text:
U.S. Tox21 Program National Center for Advancing Translational Sciences [NCATS] NIH Chemical Genomics Center [NCGC] U.S. Environmental Protection Agency [EPA] National Institutes of Environmental Health Sciences [NIEHS] National Toxicology Program [NTP] U.S. Food and Drug Administration [FDA] Tox21 Assay Overview: Compound auto fluorescence often interferes with screening of the compound library against various biological targets and signaling pathways. Some of these compounds may have fluorophoric properties. Such properties may interfere with the assay outputs resulting in false positives and/or negatives. To decrease such complications and ensure the compound activities are relevant in terms of biological response, the Tox21 10K compound library was screened for auto fluorescence. From the fluorophores used as reporter signals in our screening assays, the auto fluorescence equivalencies of compounds against three fluorophores have been evaluated: Triamterene, Fluorescein and Rose Bengal sodium for blue, green and red fluorescence, respectively. The fluorescence intensities were measured using Excitation/Emission wavelengths at 405/460nm, 485/535nm and 540/590nm for blue, green and red labels, respectively. This assay includes the red fluorescence data.
Tox21 Assay Protocol Summary: 5 uL of culture medium (DMEM containing 10% FBS) per well was dispensed into black wall/clear bottom 1536-well plates using a Multidrop Combi Dispenser (ThermoFisher Scientific, Waltham, MA). After 23 nL compound or DMSO vehicle was transferred into assay plate by a pintool work station (Kalypsys, San Diego, CA), fluorescence intensities in the assay plates were measured by an Envision (PerkinElmer, Shelton, CT) plate reader using three labels for measuring blue, green and red fluorescence at […] 460, 535 and 590nm respectively.
In general terms: qHTS replaces the single test concentration by a dilution series.
Turning to `CCOCCOCCOCC`, the compound was called inactive.
Same read-out and setting: for `CC(=O)Nc1cccc(C)c1` the value was “inactive”; for `N[C@@H](CCC(=O)Nc1ccc([N+](=O)[O-])cc1)C(=O)O`, “inactive”.
As to `Cc1cc2cc3c(C)cc(=O)oc3c(C)c2o1`, the fluorescence, % of fluorescent control is 0.147% [at 18.6 µM].
For the compound `O=C(CCNNC(=O)c1ccncc1)NCc1ccccc1`, the compound was classed as inactive.
On the same count and under the same terms, to `Cc1ccccc1OCC(O)CO` (stereo not given) belongs “inactive”.
The same measure, in the same setting: for `CCc1ccc(C=O)cc1` the value was “inactive”.
Regarding `CC(=O)OC(C)OC(=O)C(C)c1ccc(-c2ccccc2)c(F)c1` (stereo not given), the compound was classed as inactive.
With `O=C(O)c1ccc(Cl)cc1Cl`, the outcome was inactive.
The same measure, in the same setting: for `CN(C)CCOCCO` the value was “inactive”.
Consider `Cc1cc(C(C)(C)C)c(O)c(C)c1CC1=NCCN1`, for which the compound was called inactive.
The same measure, in the same setting: to `CC(=C(CCOC(=O)C(C)C)SSC(CCOC(=O)C(C)C)=C(C)N(C=O)Cc1cnc(C)nc1N)N(C=O)Cc1cnc(C)nc1N` belongs “inactive”; to `CCOC(=O)[C@H](CCc1ccccc1)N[C@@H](C)C(=O)N1C(=O)N(C)C[C@H]1C(=O)O`, “inactive”; to `CCCCCCCCCC(C)=O`, “inactive”.
As to `Cc1cc(Cl)c(C)cc1Cl`, the compound was called inactive.
Regarding `CC(=O)c1sc(C)nc1C`, the compound was called inactive.
Still for that read-out and setting: for `O=S(=O)(O)c1cc(O)c2ccc(Nc3ccccc3)cc2c1` the value was “inactive”.
Same read-out and setting: to `C[C@H](CCC(=O)O)[C@H]1CC[C@H]2[C@@H]3C(=O)C[C@@H]4CC(=O)CC[C@]4(C)[C@H]3CC(=O)[C@]12C` belongs “inactive”; to `CCCCOCCOC(=O)COc1nc(Cl)c(Cl)cc1Cl`, “inactive”.
On the same count and under the same terms, for `CCN(CC)CC(=O)Nc1c(C)cccc1C` the value was “inactive”.
Turning to `CC(=O)CCCCn1c(=O)c2c(ncn2C)n(C)c1=O`, the fluorescence, % of fluorescent control is 0.153% [at 18.6 µM].
In the case of `On1nnc2ccccc21`, the outcome was inactive.
The same measure, in the same setting: for `O=S(=O)(O)CCN1CCN(CCO)CC1` the value was “inactive”; for `C[C@@H]1O[C@@H](O[C@@H]2[C@@H](O)[C@H](OCCc3ccc(O)c(O)c3)O[C@H](CO[C@@H]3O[C@H](CO)[C@@H](O)[C@H](O)[C@H]3O)[C@H]2OC(=O)/C=C/c2ccc(O)c(O)c2)[C@H](O)[C@H](O)[C@H]1O`, “inactive”.
In the case of `Cc1cccc(C)c1NC(=O)c1ccccc1C(=O)O`, the compound was called inactive.
As for `CC1(C)S[C@@H]2[C@H](N=CN3CCCCCC3)C(=O)N2[C@H]1C(=O)O`, the outcome was inactive.
Take `CCCC/C=C/C=C\C=O`: the call was inactive.
Still for that read-out and setting: for `COc1ccc(OC)c(Cl)c1` the value was “inactive”; for `COc1nccnc1NS(=O)(=O)c1ccc(N)cc1`, “inactive”; for `Cc1ccc(C=O)cc1C`, “inactive”.
Regarding `O=S(O)(O)=S`, the fluorescence, % of fluorescent control is -0.356% [at 3.72 µM].
As for `CCCC/C=C\CCCCCCCCCC=O`, the compound was called inactive.
As for `CCCCCCCC/C=C\CCCCCCCC(=O)OCCCC`, the fluorescence, % of fluorescent control was 0.213% [at 18.6 µM].
As to `CC(C)CCCCOC(=O)c1ccccc1C(=O)OCCCCC(C)C`, the compound was called inactive.
For `CC(C)C[C@H](NC(=O)CNC(=O)[C@H](Cc1ccc(O)cc1)NC(=O)[C@H](CO)NC(=O)[C@H](Cc1c[nH]c2ccccc12)NC(=O)[C@H](Cc1cnc[nH]1)NC(=O)[C@@H]1CCC(=O)N1)C(=O)N[C@@H](CCCN=C(N)N)C(=O)N1CCC[C@H]1C(=O)NCC(N)=O` (stereo in doubt), the outcome was inactive.
On the same count and under the same terms, to `CCOc1cc(NC(C)=O)ccc1C(=O)OC` belongs “inactive”; to `CCCCNC1CC(C)(C)NC(C)(C)C1`, “inactive”.
Same read-out and setting: for `CCCCN` the value was “inactive”.
As for `COC(=O)C1CC(=O)C(C(=O)OC)CC1=O` (stereo not given), the fluorescence, % of fluorescent control is 0.0034% [at 3.72 µM].
Turning to `CC(C)(C)c1cc(CCC(=O)NN)cc(C(C)(C)C)c1O`, the compound was called inactive.
